In ChEMBL document CHEMBL4513135, “CO-ADD screening of IQOG CSIS (Spain) compounds”:
Values joined by “and” are separate entries in the source; they are usually repeats but may differ in a detail not shown here. Identical values can stand only once. Potency and affinity values are given separately.

Tests used:
Klebsiella pneumoniae = settings: Concentration 32 ug.mL-1, ASSAY_TEST Inhibition of Bacterial Growth, detection method Absorption (OD600), MEDIA CAMHB, plate type 384well, NBS, CORNING #3640, time 18 hr
Candida albicans = settings: 32 ug/mL
Cryptococcus neoformans = settings: Concentration 32 ug.mL-1; ASSAY_TEST Inhibition of Fungal Growth; detection method Resazurin; Absorption (OD600-OD570); plate type 384well; NBS; CORNING #3640

| Compound | Inhibition (Klebsiella pneumoniae) [%] | Inhibition (Candida albicans) | Inhibition (Cryptococcus neoformans) [%] | Inhibition (Klebsiella pneumoniae; 32 ug/mL) |
| --- | --- | --- | --- | --- |
| C#CCNC(=O)c1cc2cc(OCCCC3CCN(Cc4ccccc4)CC3)ccc2[nH]1 | 4.92 | 1.71% | -106.43 | – |
| Cc1ccc(C=C2N=C(c3ccccc3)OC2=O)cc1 | 9.43 | -0.14% | -5.42 | – |
| CSC1=NC(=Cc2cn(C)c3ccccc23)C(=O)N1C | -7.62 | 1.89% | -7.7 | – |
| Cl.N#Cc1c(Cl)nc(N)nc1NCCO | 6.6 | 1.9% | 8.33 | – |
| CN(C)c1nc(N)c(C#N)cc1C#N.Cl | – | 3.18% and 2.67% | – | -3.22% and 8.57% |
| CCOC(=O)C1=C(C)Oc2nc3c(c(N)c2C1c1ccc(O)c(OC)c1)CCC3 (configuration not stated) | 2.99 | 0.9% | -66.64 | – |
| Cc1[nH]nc2c1C(c1ccc(O)c(O)c1)C(C#N)=C(N)O2 (configuration not stated) | 21.92 | 0.31% | 0.65 | – |
| O=C(N/N=C/c1c[nH]c2ccccc12)c1cc2ccccc2[nH]1 | 11.64 | 0.51% | -6.47 | – |
| CCOC(N)=CC#N | -6.69 | 0.84% | -10.57 | – |
| Cc1ccc(C2c3ccc4ccccc4c3Oc3nc4c(c(N)c32)CCCC4)cc1 (configuration not stated) | -8.56 | 2.81% | 5.66 | – |
| CCOC(=O)c1c(C)nc2nc3c(c(N)c2c1-c1ccc(OC)cc1)CCCCCC3 | 2.79 | -1.03% | -97 | – |
| N#CC1=C(N)Oc2ccc3ccccc3c2C1c1cccc([N+](=O)[O-])c1 (configuration not stated) | 6.14 | 10.7% | -44.61 | – |
| C#CCN(C)Cc1cc2cc(OCCCCC3CCN(Cc4ccccc4)CC3)ccc2n1C | 10.12 | 2.73% | -48.77 | – |
| CCOC(=O)C1=C(C)OC(N)=C(C#N)C1c1ccccc1 (configuration not stated) | 11.23 | 6.07% | -42.71 | – |
| O=C(Cc1cccc2ccccc12)N/N=C/c1c[nH]c2ccccc12 | 10.96 | 1.2% | -4.19 | – |
| C=C1CN(Cc2ccccc2)c2c(C#N)c(-c3ccccc3)c(C#N)c(=N)n21 | 17.58 | 2.82% | -53.83 | – |
| CCOC(=O)c1cc2cc(OC(=O)Oc3ccc([N+](=O)[O-])cc3)ccc2[nH]1 | 0.96 | 0.86% | -63.93 | – |
| COc1cccc(C2c3c(ccc4ccccc34)OC(=NBr)C2(Br)C#N)c1 (configuration not stated) | 33.1 | 26.4% | -22.56 | – |
| Cn1c(C(=O)O)cc2ccccc21 | 18.05 | 24.1% | 5.37 | – |
| N#Cc1cc(C#N)c(N2CCCC2)nc1N | 16.35 | 1.23% | -54.35 | – |
| Cc1ccc2nc(Cl)c(/C=N/OCc3ccccc3)cc2c1 | 9.15 | 2.45% | -9.27 | – |
| COC1=C(C#N)CC(C)C(=O)N1 (configuration not stated) | 6.94 | 1.01% | -33.52 | – |
| CC(=NNC(N)=O)c1c[nH]c2ccccc12 | 10.53 | 5.46% | -5.64 | – |
| N#Cc1c(N)nc(Cl)c(C#N)c1-c1ccccc1 | 1.22 | 6.28% | -2.34 | – |
| C#CCN(C)c1ncc(C#N)c(N)n1 | 9.44 | 5.2% | -42.08 | – |
| C#CCNc1nc(Cl)c(C#N)c(-c2ccccc2)c1C#N | -23.73 | 1.27% | -7.07 | – |

| Compound | Inhibition (Klebsiella pneumoniae) [%] | Inhibition (Candida albicans) | Inhibition (Cryptococcus neoformans) [%] | Inhibition (Klebsiella pneumoniae; 32 ug/mL) |
| --- | --- | --- | --- | --- |
| Cc1ccc(CNNC(=O)c2cc3ccccc3n2C)cc1 | -14.45 | 1.69% | -0.2 | – |
| COc1ccc(C2c3ccc4ccccc4c3Oc3nc4c(c(N)c32)CCCC4)c(OC)c1 (configuration not stated) | 4.09 | 0.01% | -0.17 | – |
| C#CCN(C)c1nc(NCC2CCN(Cc3ccccc3)CC2)c(C#N)c(-c2ccccc2)c1C#N.Cl | 9.81 | -0.67% | 16.69 | – |
| Cn1cc(C=O)c2ccccc21 | 2.25 | 1.53% | -4.31 | – |
| CC(=O)Oc1ccc(C=C2N=C(C)OC2=O)cc1 | 7.96 | -1% | -2.97 | – |
| C#CCN(C)c1cc(Cl)nc(N)n1 | 16.87 | 11.4% | -46.13 | – |
| CCOC(=O)/C(C#N)=C\c1ccc([N+](=O)[O-])cc1 | 10.6 | 5.79% | -3.2 | – |
| O=Cc1ccc(OCCO[N+](=O)[O-])cc1 | 8.5 | 5.46% | -2.32 | – |
| NOC(=O)C1CCN(Cc2ccccc2)CC1 | 4.34 | 1.62% | -5.93 | – |
| CCOC(=O)C1=C(C)OC(N)=C(C#N)C1c1ccco1 (configuration not stated) | 6.85 | 1.71% | -29.39 | – |
| CC(=O)n1cc(/C=C2\N=C(c3ccccc3)OC2=O)c2ccccc21 | 0.98 | 1.66% | -2.55 | – |
| CCCC(C)NNC(=O)c1cc2ccccc2[nH]1 (configuration not stated) | -0.18 | 0.67% | -3.77 | – |
| CCOC(=O)c1cc2cc(O)ccc2n1C(=O)OC(C)(C)C | 2.98 | 1.56% | -9.8 | – |
| O=C(Cc1ccccc1)N/N=C/c1c[nH]c2ccccc12 | 20.21 | 3.09% | -2.34 | – |
| ClCCC1CCN(Cc2ccccc2)CC1 | 14.5 | 6.52% | -7.64 | – |
| CN(N=O)C(=O)NC1(C(=O)O)CC1c1ccccc1 (configuration not stated) | 23.72 | 1.7% | -0.92 | – |
| N#CC1=C(N)Oc2ccc3ccccc3c2C1c1ccccc1 (configuration not stated) | 9.26 | 1.08% | -36.46 | – |
| N#Cc1c(N)nc(NCc2ccccc2)c(C#N)c1-c1ccccc1 | -1.47 | 0.34% | -28.27 | – |
| CCOC(=O)/C(=C\c1ccccc1)C(=O)c1ccccc1 | -3.55 | 3.73% | -2.93 | – |
| N#CC1=C(N)Oc2c(ccc3ccccc23)C1c1ccc(Cl)c(Cl)c1 (configuration not stated) | -23.32 | 1.53% | -2.77 | – |
| CC(=O)NCCc1ccccc1 | 14.22 | 1.13% | -3.47 | – |
| N#Cc1ccc(Br)cc1N | 26.43 | 18% | -4.02 | – |
| COc1ccc2cc(C3C4=C(CC(C)(C)CC4=O)Oc4nc5c(c(N)c43)CCC5)c(Cl)nc2c1 (configuration not stated) | 7.42 | 10.1% | -1.53 | – |
| CC(C)C(=O)N/N=C/c1c[nH]c2ccccc12 | 19.59 | -0.11% | -5.03 | – |
| CCOC(=O)/C(C#N)=C\c1ccc(C)cc1 | 18.72 | 1.42% | -4.89 | – |
| N#Cc1c(Cl)nc(NC2CCN(Cc3ccccc3)CC2)c(C#N)c1-c1ccccc1 | 0.34 | -0.87% | -53.1 | – |

| Compound | Inhibition (Klebsiella pneumoniae) [%] | Inhibition (Candida albicans) | Inhibition (Cryptococcus neoformans) [%] | Inhibition (Klebsiella pneumoniae; 32 ug/mL) |
| --- | --- | --- | --- | --- |
| O=C1SC(SCc2ccccc2)=NC1=Cc1ccccc1 | 8.07 | 1.92% | -3.98 | – |
| N#CC1=C(N)NC(=O)CC1c1ccccc1 (configuration not stated) | 22.17 | 1.7% | -51.84 | – |
| COc1ccc(C2c3c(nc4c(c3N)CCCC4)Oc3ccc4ccccc4c32)c(OC)c1 (configuration not stated) | 6.37 | 10.9% | 16.32 | – |
| N#CC1(Br)C(=NBr)Oc2ccc3ccccc3c2C1c1ccccc1 (configuration not stated) | -3 | 3.44% | -1.83 | – |
| C#CCN(C)Cc1cc2cc(OCOc3ccc4c(c3)cc(CN(C)CC#C)n4C)ccc2n1C | 2.59 | -0.1% | -41.21 | – |
| CCOc1nc2nc(CCc3ccccc3)ccc2c(-c2ccccc2)c1C#N | 1.47 | 7.93% | -42.89 | – |
| O=C(N/N=C/c1c[nH]c2ccccc12)C(c1ccccc1)c1ccccc1 | 10.97 | 1.46% | -1.94 | – |
| N#CC1=C(Cl)Oc2ccc3ccccc3c2C1c1ccccc1 (configuration not stated) | 13.06 | 2.47% | -4.84 | – |
| COc1ccc2c(c1)cc(CN)n2C | 13.36 | 2.3% | -4.4 | – |
| CCOC(=O)c1c(C)[nH]c2ccc(OC)cc12 | 6.33 | 1.53% | -2.15 | – |
| Br.C#CCNCc1ccccc1 | 12.8 | -0.33% | -4.9 | – |
| N#CC1=C(N)Oc2ccc3ccccc3c2C1c1ccccc1[N+](=O)[O-] (configuration not stated) | 9.29 | 2.32% | -44.45 | – |
| Cc1[nH]nc2c1C(c1cccc([N+](=O)[O-])c1)C(C#N)=C(N)O2 (configuration not stated) | 18.43 | -0.54% | -0.61 | – |
| CCOC(=O)c1c(C)nc2nc3c(c(N)c2c1-c1ccccc1OC)CCCCC3 | 0.86 | -0.21% | -93.54 | – |
| COc1cc(C2c3ccc4ccccc4c3Oc3nc4c(c(N)c32)CCCC4)ccc1O.Cl (configuration not stated) | -2.62 | -0.98% | -5.33 | – |
| N#CC1=C(N)Oc2ccc3ccccc3c2C1c1ccc(O)cc1 (configuration not stated) | 11.07 | 2.93% | -36.73 | – |
| N#Cc1cc(C#N)c(N2CCCCC2)nc1Cl | 12.8 | 0.28% | -0.7 | – |
| C#CCN(C)c1nc(NCCCCC2CCN(Cc3ccccc3)CC2)c(C#N)cc1C#N | 0.44 | 3.03% | -41.21 | – |
| CCCC(C)NNC(=O)Cc1c[nH]c2ccccc12 (configuration not stated) | 6.53 | 0.38% | 5.38 | – |
| Cc1nn(-c2ccccc2)c2ncn3nc(-c4ccccc4)nc3c12 | 14.39 | 1.63% | -1.31 | – |
| N#Cc1c(N)nc(NCCCCC2CCN(Cc3ccccc3)CC2)c(C#N)c1-c1ccccc1 | 9.09 | 2.22% | 0.12 | – |
| N#Cc1cc(C#N)c(NCCCCC2CCN(Cc3ccccc3)CC2)nc1N | 18.34 | 1.01% | -105.28 | – |
| COc1cc(C2C(C#N)=C(N)Oc3c2ccc2ccccc32)ccc1O (configuration not stated) | -1.93 | 22.7% | -42.63 | – |
| O=C1OC(c2ccccc2)=NC1=Cc1ccc(Cl)cc1 | 7.19 | 1.2% | -3.18 | – |
